# From PubChem
# 3CLpro inhibitor = SARS-CoV 3CLpro protease inhibitors, primary screen, biochemical, quenched FRET; Replicase polyprotein 1ab (Severe acute respiratory syndrome coronavirus), P0C6X7; recombinant SARS-CoV 3CLpro, quenched FRET peptide cleavage; inhibition, % at 6 µM; hit rate 0.14% among 290,000; in the data active means inhibition above about 12%
# CCHFV vOTU inh = CCHFV vOTU protease inhibitors, primary screen, biochemical, Pep-AMC substrate, fluorescence. AID 651958, 2012. hit rate 0.55% among 370,000. inhibition, % at 11.5 µM. Crimean-Congo hemorrhagic fever virus L polyprotein viral ovarian tumor (vOTU) protease …; in the data active means inhibition above about 30%; further: 0% = vehicle wells with enzyme and 100% = no enzyme wells
# PrP UTR inh = inhibition of PrP 5' UTR reporter expression; cell-based PrP 5' UTR mRNA reporter, plate reader; inhibition, % (test concentration not listed); hit rate 0.35% among 340,000; AID 488862, 2010; in the data active means inhibition above about 52%; further: 0 = median of the neutral control wells
# PrPC surface inh = inhibitors of human cell surface prion protein PrPC, primary screen, cell-based, TR-FRET | TR-FRET read-out | Major prion protein (Homo sapiens), P04156 | inhibition, % at 13.8 µM | AID 720596, 2013 | hit rate 0.43% among 370,000; in the data active means inhibition above about 24%; further: 0% = median of the test wells and 100% = reference compound wells
# PrP 5UTR single = prion 5' UTR mRNA inhibition, cherry-pick retest; shares compounds with PrP UTR inh; cell-based prion protein 5' UTR reporter, plate reader; inhibition, % at 2.5 µM; hit rate 48% among 1,100; in the data active means inhibition above about 54%; inconclusive means no clear call, values can overlap the other calls
# The depositor's hits bear a star; ? = inconclusive; / = not tested or not shown. Rows were chosen to be rich in hits. Some 1.3% of all compounds tested hit in one or more screens of this group.
SMILES,3CLpro inhibitor,CCHFV vOTU inh,PrP UTR inh,PrPC surface inh,PrP 5UTR single
CN1C(=O)C(=Cc2ccc(N3CCCCC3)o2)C(=O)N(C)C1=S,-1,-1,54*,-3,-12
Cc1cc(C)nc(Sc2ncnc(N)c2[N+](=O)[O-])n1,4,12,56*,3,-1
Cc1nn(-c2ccccc2)c(C)c1/C=N/NC(=O)c1cc(-c2cccs2)[nH]n1,5,8,68*,13,78*
Cc1ccc(N2C(=O)[C@@H]3[C@H](C2=O)[C@H]2C=C(C(=O)c4ccccc4)C=CN2[C@@H]3C(=O)c2ccc(Cl)cc2)cc1,2,2,18,-5,/
C/C=C(/C)C(=O)Nc1cccc(C2=NOC3(C2)C[C@@H](C(N)=O)N(C(=O)[C@H]2CCC(=O)N2)C3)c1 (stereo partly specified),/,8,-13,2,/
Cc1cc([N+](=O)[O-])nn1CCCC(=O)Nc1cc(Oc2ccccc2)cc([N+](=O)[O-])c1,-2,8,6,7,/
NC(=O)c1ccsc1NC(=O)COC(=O)c1ccc(Cl)nc1,/,-1,3,3,/
O=C(NNC(=O)c1ccc(NC(=O)c2ccccc2)cc1)c1ccc(F)cc1,-4,22,-1,-3,/
COc1cccc(N2CCN(C(=O)c3ccc(CS(=O)c4ccccc4C)o3)CC2)c1 (stereo unspecified),-7,-1,56*,12,83*
COc1cccc(CNc2nc3ccccc3n2CCN2CCCCC2)c1OC,0,20,-2,1,/
Oc1ccc(Cl)cc1C=Nc1ccccc1Br,-7,-3,57*,8,-6
CCC(=O)Oc1ccc2c(C)c(Cl)c(=O)oc2c1,-3,-265,-13,4,/
O=C(N/N=C/c1cc(Cl)ccc1O)c1ccc(Br)cc1,-1,11,16,2,/
COc1cc2c(c(OC)c1OC)-c1ccc(OC)c(=O)cc1[C@@H](N(C)CC#CCO)CC2,-8,-7,80*,-8,91*
COc1cc2c(C#N)c(N3CCCC3)nc(N)c2c(N)n1,-5,-5,-13,-6,/
O=C1OCc2cc(NC(=O)C3CCCO3)ccc21 (stereo unspecified),-1,-4,-2,9,/
O=C(CN1C(=O)c2ccccc2S1(=O)=O)c1ccc(Cl)cc1Cl,4,4,79*,1,82*
COc1ccc(-n2ncc3c(N4CCCCC4)ncnc32)cc1,4,/,86*,/,79*
COCC(C)n1c(C)cc(C(=O)COC(=O)c2cccn2C)c1C (stereo unspecified),/,1,67*,-6,?
CC(=O)CSc1nc(N)c(C#N)c(-c2cccs2)c1C#N,3,4,-14,-8,/
Cc1c(N2C(=O)SC(CC(=O)O)C2=O)c(=O)n(-c2ccccc2)n1C (stereo unspecified),2,8,-3,1,/
O=C(CN1C(=O)c2ccccc2S1(=O)=O)c1ccc2c(c1)OCCCO2,-2,-5,95*,3,97*
O=C(Nc1cccc(-c2ccc(N3CCCCC3)nn2)c1)C(F)(F)F,3,-7,75*,6,68*
Cc1ccc(NC(=O)CSc2nnc(-c3ccncc3)s2)cc1,-3,4,-21,-3,/
Cc1[nH]n(-c2ccccc2)c(=O)c1C(C[N+](=O)[O-])c1ccc(Br)cc1 (stereo unspecified),-3,15,-1,1,/
SMILES,3CLpro inhibitor,CCHFV vOTU inh,PrP UTR inh,PrPC surface inh,PrP 5UTR single
CC(=O)NCCC(=O)Nc1nc2ccc(Oc3ccccc3)cc2s1,0,6,-51,4,/
O=C(CN1C(=O)c2ccccc2S1(=O)=O)c1ccc(F)cc1,5,5,62*,-5,49
CCOC(=O)C1CCN(c2c(NCc3ccc(N(C)C)cc3)c(=O)c2=O)CC1,-2,0,-21,-4,/
Cc1cc(NC(=O)CSc2nnc(-c3ccccc3C)n2C)no1,/,-12,-27,4,/
C=CCOc1ccc2ccccc2c1/C=N/O,3,-12,-23,-4,/
Cc1cc(=O)oc(C)c1C(=O)N1CCN(C(c2ccccc2)c2ccccc2)CC1,-4,-12,72*,-1,-21
Nc1ccc(-c2ncc(-c3ccccc3)o2)cc1,-2,-351,76*,10,64*
CC12CCC(/C(=C/NNc3ccc([N+](=O)[O-])cc3[N+](=O)[O-])C1=O)C2(C)C (stereo unspecified),/,17,/,-8,/
CCOC(=O)C1C(OC(=O)c2ccccc2)CC2CCC1N2C (stereo unspecified),/,6,70*,-4,1
COC(=O)c1cccc(NC(=O)/C=C/c2ccc3c(c2)OCO3)c1,-2,16,65*,20,25
Nc1[nH]nc2nnc(-c3c(-c4ccccc4)nn4ccccc34)cc12,/,/,/,-27,/
CC(c1nc2ccccc2[nH]1)n1c(=O)c(-c2cccnc2)nc2ccccc21 (stereo unspecified),/,1,/,-12,/
O=C(Nc1ccccc1)c1cnc2n(c1=O)CCS2,2,1,56*,-3,-39
O=C(NCc1cccnc1)c1ccccc1Br,-4,0,77*,-1,3
CCN1C(=O)CSC1=NC1C2CC3CC(C2)CC1C3 (stereo unspecified),1,13,-9,-7,/
O=C(Nc1cccc(O)c1)c1cc(-c2ccc3c(c2)OCO3)on1,-1,-4,58*,8,?
NNC(=O)c1cc2cc(Oc3ccccc3)ccc2[nH]1,1,-9,-16,-3,/
CC(SCc1ccccc1)C(=O)Nc1ccccc1Br (stereo unspecified),1,-1,7,-3,/
Cc1ccc(Cn2nc3c(cc2=O)CCc2ccccc2-3)cc1,0,5,-22,5,/
CN(CC1CCCO1)S(=O)(=O)c1ccc(C(=O)N2CCN(c3ccccc3)CC2)cc1 (stereo unspecified),0,-2,-20,5,/
Nc1nc(-c2nonc2N)no1,-2,-4,71*,-3,-20
Cc1c(NC(=O)C(C)OC(=O)CC2Sc3ccccc3NC2=O)c(=O)n(-c2ccccc2)n1C (stereo unspecified),1,-4,-24,-8,/
O=C(NCc1ccccn1)c1ccc(Cn2c(=S)[nH]c3ccc(Br)cc3c2=O)cc1,-5,-6,71*,3,-6
CCN(CC)c1ccc2c(cc1=O)[C@@H](NC)CCc1cc(OC)c(OC)c(OC)c1-2,5,12,80*,-6,82*
O=C(O)c1ccc(C=NN=Cc2ccco2)cc1,/,15,62*,-4,0
CC(OC(=O)c1cc2sccc2n1C)C(=O)NCc1cccs1 (stereo unspecified),-7,2,-5,1,/
C/C(=N\Nc1nc(N2CCCCC2)nc(N2CCOCC2)n1)c1ccccc1O,3,9,81*,-7,11
